# From ChEMBL document CHEMBL2218924, “A broad activity screen in support of a chemogenomic map for kinase signalling research and drug discovery” (Biochem J, 2013)
# Target: Hepatocyte growth factor receptor (Homo sapiens) (UniProt P08581)
# Conditions: at 1 µM
# Hepatocyte growth factor receptor (Homo sapiens), sequence (P08581 whole entry): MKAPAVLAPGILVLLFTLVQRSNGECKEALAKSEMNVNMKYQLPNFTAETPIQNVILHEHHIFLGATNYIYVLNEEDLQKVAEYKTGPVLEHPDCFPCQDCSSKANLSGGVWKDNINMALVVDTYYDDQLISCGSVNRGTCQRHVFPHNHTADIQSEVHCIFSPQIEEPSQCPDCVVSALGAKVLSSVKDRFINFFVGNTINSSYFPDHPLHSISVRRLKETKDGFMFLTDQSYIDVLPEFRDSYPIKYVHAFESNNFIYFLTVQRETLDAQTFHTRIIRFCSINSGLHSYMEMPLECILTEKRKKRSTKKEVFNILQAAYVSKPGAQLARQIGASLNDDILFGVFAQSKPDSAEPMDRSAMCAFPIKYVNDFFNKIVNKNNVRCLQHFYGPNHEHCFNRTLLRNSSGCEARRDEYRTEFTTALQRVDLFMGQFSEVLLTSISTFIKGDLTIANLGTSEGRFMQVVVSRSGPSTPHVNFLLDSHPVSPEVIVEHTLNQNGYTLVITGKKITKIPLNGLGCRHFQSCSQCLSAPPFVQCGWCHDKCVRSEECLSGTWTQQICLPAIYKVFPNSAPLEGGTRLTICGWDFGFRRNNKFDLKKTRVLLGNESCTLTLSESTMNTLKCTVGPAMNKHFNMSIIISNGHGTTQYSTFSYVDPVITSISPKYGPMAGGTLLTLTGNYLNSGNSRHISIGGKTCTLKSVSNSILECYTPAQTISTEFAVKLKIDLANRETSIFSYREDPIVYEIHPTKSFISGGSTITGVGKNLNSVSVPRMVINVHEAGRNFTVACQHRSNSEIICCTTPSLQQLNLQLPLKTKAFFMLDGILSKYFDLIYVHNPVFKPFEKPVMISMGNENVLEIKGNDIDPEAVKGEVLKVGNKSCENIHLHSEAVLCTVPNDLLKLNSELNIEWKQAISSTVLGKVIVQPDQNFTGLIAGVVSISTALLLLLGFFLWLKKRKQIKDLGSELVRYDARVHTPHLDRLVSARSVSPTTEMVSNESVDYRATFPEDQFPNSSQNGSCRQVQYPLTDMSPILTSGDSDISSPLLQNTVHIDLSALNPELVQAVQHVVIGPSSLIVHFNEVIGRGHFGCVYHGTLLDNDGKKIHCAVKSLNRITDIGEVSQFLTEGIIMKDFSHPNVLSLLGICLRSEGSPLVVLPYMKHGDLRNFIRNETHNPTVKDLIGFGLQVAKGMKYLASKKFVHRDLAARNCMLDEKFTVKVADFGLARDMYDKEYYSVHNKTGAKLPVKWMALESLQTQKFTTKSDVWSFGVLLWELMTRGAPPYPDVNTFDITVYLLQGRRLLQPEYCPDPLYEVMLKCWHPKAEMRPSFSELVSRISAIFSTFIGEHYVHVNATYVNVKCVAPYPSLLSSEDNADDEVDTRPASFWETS
row,SMILES,residual activity [%]
1,CO[C@H]1C[C@@H]2CC[C@@H](C)[C@@](O)(O2)C(=O)C(=O)N2CCCC[C@H]2C(=O)O[C@H]([C@H](C)C[C@@H]2CC[C@@H](O)[C@H](OC)C2)CC(=O)[C@H](C)/C=C(\C)[C@@H](O)[C@@H](OC)C(=O)[C@H](C)C[C@H](C)/C=C/C=C/C=C/1C,95
2,Nc1nc(Nc2ccc(S(N)(=O)=O)cc2)nn1C(=S)Nc1c(F)cccc1F,3
3,O=C1NC(=O)/C(=C\c2ccc3nccnc3c2)S1,98
4,COc1ccc(CNc2nc(N(CCO)CCO)nc3c2ncn3C(C)C)cc1,122
5,COc1ccc(C(=O)Nc2sc3c(c2C(N)=O)CCCC3)cc1OC,120
6,O=C(Nc1cccc(Nc2cc(Nc3cccc(C(F)(F)F)c3)ncn2)c1)C1CC1,103
7,Oc1ccc(Nc2nc(-c3ccc(Cl)cc3)cs2)cc1,138
8,COc1ccc(OC)c2c(=S)c3ccccc3[nH]c12,118
9,O=C1Nc2cc(Br)ccc2/C1=C1/Nc2ccccc2/C1=N\O,118
10,Nc1cccc(-c2cc3c(Oc4cccc(O)c4)ncnc3[nH]2)c1,63
11,Oc1n[nH]c2nnc(-c3c(-c4ccccc4)nn4ccccc34)cc12,104
12,COc1cccc(-c2cc(=O)c3ccccc3o2)c1N,117
13,Cc1nc2cc3nc(-c4cccs4)cnc3cc2n1C,128
14,O=Nc1c(-c2c(O)[nH]c3ccccc23)[nH]c2ccccc12,86
15,O=C1c2ccccc2-[n+]2ccc3c([nH]c4ccccc43)c21,112
16,CNc1cc2c(Nc3cccc(Br)c3)ncnc2cn1,89
17,O=c1cc(-c2cccc3c2Sc2ccccc2S3)oc(N2CCOCC2)c1,106
18,C[C@@H](N)[C@H]1CC[C@H](C(=O)Nc2ccncc2)CC1,132

row,SMILES,residual activity [%]
1,Cc1nc(-c2ccccc2)c(-c2ccncc2)o1,128
2,CCC(=O)Nc1ccc2ncnc(Nc3cccc(Br)c3)c2c1,99
3,Cn1cnc2cc3c(Nc4cccc(Br)c4)ncnc3cc21,85
4,CC(C)n1cnc2/c(=N/c3cccc(Cl)c3)nc(NCCO)[nH]c21,87
5,Oc1c2ccccc2c2c3c(cccc13)N=N2,87
6,COc1cc2ncnc(Nc3ccc(O)c(Br)c3)c2cc1OC,86
7,N#C/C(=C(\N)Sc1ccc(N)cc1)c1ccccc1C(F)(F)F,98
8,CCOc1cc2ncnc(Nc3cccc(Br)c3)c2cc1OCC,58
9,O=C1NC(=O)c2c1c1c3ccccc3[nH]c1c1[nH]c3cc(Br)ccc3c21,120
10,CC#CC(=O)Nc1cc2c(Nc3ccc(F)c(Cl)c3)ncnc2cn1,111
11,NC(=O)c1ccc2[nH]c(-c3ccc(Oc4ccc(Cl)cc4)cc3)nc2c1,128
12,O=C(Nc1cccc(Nc2nccc(Nc3cccc(C(F)(F)F)c3)n2)c1)C1CC1,79
13,O=c1c2ccccc2[nH]c(=S)n1CCN1CCC(=C(c2ccc(F)cc2)c2ccc(F)cc2)CC1,136
14,Ic1cccc(CSc2nnc(-c3ccncc3)o2)c1,126
15,O=C1NC(=O)/C(=C/c2ccc3c(c2)OC(F)(F)O3)S1,87
16,Cc1ccc(NC2=CC(=O)c3sc(C)nc3C2=O)cc1,91
17,CC(=O)O/N=C1\C(=C2\C(=O)Nc3cc(Br)ccc32)Nc2ccccc21,89
